Where “and” joins values, the source holds several entries; their conditions need not be identical. Equal values may be shown once. Results filed as inconclusive are left out. The source holds several records for some structures; these can differ, active in one and inactive in another. Calls of active or inactive are those of the source. The call rests on the fitted dose curve; in most records, active means well fitted inhibition curve with a large enough effect; inconclusive means small, poorly fitted or top-dose-only effect; inactive means no such curve, though single readings can be large or run the other way.
Further: nearly all actives have a fitted effect of over 60% in size.
On the % scale 0 is the no-effect control and ±100 the full control effect.

Chain of Cytochrome P450 2D6 (Homo sapiens) (P10635 whole entry, looked up): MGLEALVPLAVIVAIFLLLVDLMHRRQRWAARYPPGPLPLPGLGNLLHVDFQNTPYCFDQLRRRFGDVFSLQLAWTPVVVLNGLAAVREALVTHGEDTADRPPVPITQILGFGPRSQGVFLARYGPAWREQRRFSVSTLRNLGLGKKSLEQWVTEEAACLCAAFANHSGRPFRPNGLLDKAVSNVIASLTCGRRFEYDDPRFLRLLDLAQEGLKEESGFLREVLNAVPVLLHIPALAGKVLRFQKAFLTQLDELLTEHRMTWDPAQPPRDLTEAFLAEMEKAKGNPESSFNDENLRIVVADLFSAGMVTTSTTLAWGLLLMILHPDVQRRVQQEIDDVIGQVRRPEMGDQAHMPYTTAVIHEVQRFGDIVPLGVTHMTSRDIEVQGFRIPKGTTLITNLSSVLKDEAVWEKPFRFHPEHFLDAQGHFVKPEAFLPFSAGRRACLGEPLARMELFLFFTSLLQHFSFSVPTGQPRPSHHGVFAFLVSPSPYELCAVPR

The first assay concerns the target Cytochrome P450 2D6 (Homo sapiens) (UniProt P10635). Kind of assay: qHTS Assay for Inhibitors and Substrates of Cytochrome P450 2D6 (AID 891).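 Further: luciferin methyl ether substrate demethylated by CYP2D6 with NADPH regeneration.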 The note with it: recombinant CYP2D6, luciferin-ME EGE luminescence; series mostly up to 11.4 µM; activity change, negative = inhibition: at the top concentration. Summed up: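 Luminescent read-out of luciferin formed by 5 nM human CYP2D6 demethylating 30 uM Luciferin-ME EGE (Km level) over 60 min at room temperature after NADPH regeneration addition. Data normalized to full inhibition by 1.43 uM quinidine.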
(In qHTS, concentration-response curves come from the screen itself.)
Take `COC(=O)NC(CC(C)=O)c1ccc(Cl)cc1` (stereo not drawn): the “activity change, negative = inhibition” value was -8.84% (inactive). The same measure, in the same setting: the same measure for `CCC(=O)CC(NC(=O)OC)c1ccc(F)cc1` (stereo not drawn): -4.99% (inactive); for `CC(=O)OCC1OC(c2ccc(C(C)=O)cc2)C=CC1OC(C)=O` (stereo not drawn): -2.45% (inactive).

In the next assay the target is Cytochrome P450 2C19 (Homo sapiens) (UniProt P33261). Kind of assay: qHTS Assay for Inhibitors and Substrates of Cytochrome P450 2C19 (AID 899). Further: potency means the concentration at half of the fitted maximal effect. The note with it: recombinant CYP2C19, luciferin-H EGE luminescence; series mostly up to 11.4 µM; activity, negative = inhibition: at the top concentration. Summed up: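 5 nM human CYP2C19 with 10uM Luciferin-H EGE (at KM) in 50mM KPO4, compound preincubated 10 min at 37C, then NADPH regeneration for 60 min at 37C. Luciferin read by luminescence after detection reagent; normalized to 57uM ketoconazole as full inhibition.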
Chain of Cytochrome P450 2C19 (Homo sapiens) (P33261 whole entry, looked up): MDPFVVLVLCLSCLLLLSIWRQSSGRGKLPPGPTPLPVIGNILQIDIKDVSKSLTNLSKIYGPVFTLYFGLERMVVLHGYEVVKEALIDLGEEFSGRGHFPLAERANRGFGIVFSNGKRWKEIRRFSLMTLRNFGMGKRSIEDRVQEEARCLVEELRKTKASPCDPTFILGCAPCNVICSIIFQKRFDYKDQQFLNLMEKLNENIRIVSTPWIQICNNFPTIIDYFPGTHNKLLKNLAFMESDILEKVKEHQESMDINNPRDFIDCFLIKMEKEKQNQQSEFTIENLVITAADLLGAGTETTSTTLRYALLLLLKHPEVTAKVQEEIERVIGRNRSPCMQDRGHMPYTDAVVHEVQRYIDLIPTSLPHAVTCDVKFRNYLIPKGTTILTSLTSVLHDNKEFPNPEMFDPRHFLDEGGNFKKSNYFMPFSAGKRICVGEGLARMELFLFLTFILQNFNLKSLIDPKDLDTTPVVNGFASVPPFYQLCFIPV
With `CN1CCc2nc(-c3ccccc3)c(-c3ccccc3)cc2C1`, the “activity, negative = inhibition” value was 43.4% (inactive). In the case of `COC(=O)NC(CC(C)=O)c1cccc(F)c1` (stereo not drawn), the “activity, negative = inhibition” value was 38.6% (inactive).

In the case of `CC(=O)OCC1OC(C#Cc2ccccc2)C=CC1O` (stereo not drawn), the “activity, negative = inhibition” value was 23.6% (inactive). Still for that read-out and setting: next, `COC(=O)CC1=COC2OCC3=CC[C@@H]1C32` (stereo partly drawn): 26.7% (inactive); `O=C1C=C[C@@H](O)[C@@H]2[C@H]3C(=O)N(c4ccc(F)cc4F)C(=O)[C@@H]3CC[C@@H]12`: -43.8% (inactive). Turning to `CC(C)CN1CCc2nc(-c3ccccc3)c3c(c2CC1)COC(C)C3` (stereo not drawn), the “activity, negative = inhibition” value was 44.9% (inactive).

With `COC(=O)NC(c1cccc(F)c1)[C@@]1(C(=O)OC)CCCC1=O` (stereo partly drawn), the “activity, negative = inhibition” value was -14% (inactive).

Regarding `CC12C=C(/C=C/c3ccc(F)cc3)C(C)(C1)C(c1ccc(F)cc1)CC2=O` (stereo not drawn), the Potency is 2510 nM (active). Turning to `COC(=O)NC(c1cccc(C)c1)[C@@]1(C(=O)OC)CCCC1=O` (stereo partly drawn), the “activity, negative = inhibition” value was -36.3% (inactive). In the case of `CCN1C(C)=C(C(=O)OC)C(c2ccccc2)N2C(=O)[C@@]3(C(=O)OC)O[C@@]12C1C(=O)N(C)C(=O)C13` (stereo partly drawn), the “activity, negative = inhibition” value was 20.4% (inactive). Take `CCOP(=O)(CC(C(C)=O)C(O)c1ccccc1)OCC` (stereo not drawn): the “activity, negative = inhibition” value is 24.3% (inactive). In the case of `C#CC(C)OC(=O)c1nnc2c3ccccc3n(COC)c2n1` (stereo not drawn), the “activity, negative = inhibition” value is 30% (inactive). Take `CC1(C)Oc2cc3c(cc2O1)OC(C)(C)O3`: the “activity, negative = inhibition” value is 0.578% (inactive). As to `COc1cc(C2NC(C(=O)O)Cc3c2[nH]c2ccccc32)cc(OC)c1OC` (stereo not drawn), the “activity, negative = inhibition” value is 87.4% (inactive).

Consider `CCOC(=O)OCC1OC(C#CC(C)(C)C)C=CC1OC(=O)OCC` (stereo not drawn), for which the Potency is 2510 nM (active).

On to `COC(=O)NC(CC(C)=O)c1cccs1` (stereo not drawn), for which the “activity, negative = inhibition” value is 41.5% (inactive). `CC1CCC2C(=O)N3CCCC3C(=O)N2C1c1ccc(Br)cc1` (stereo not drawn): the “activity, negative = inhibition” value is -25.9% (inactive).

With `CCC1OCCC=CC1C` (stereo not drawn), the “activity, negative = inhibition” value is 43.2% (inactive). Still for that read-out and setting: next, `CC(C)CC1OCCC=CC1C` (stereo not drawn): 39.6% (inactive); `COC(=O)NC(c1ccccc1)[C@@]1(C(=O)OC)CCCC1=O` (stereo partly drawn): -25.8% (inactive); `CCOC(=O)[C@]1(C(NC(=O)OC)c2cccc(C)c2)CCCC1=O` (stereo partly drawn): -7.53% (inactive). Take `CCOC(=O)OCC1OC(c2ccccc2)C=CC1Oc1ccc2oc(=O)cc(C)c2c1` (stereo not drawn): the “activity, negative = inhibition” value is 53.7% (inactive). In the case of `COC(=O)NC(c1ccco1)[C@@]1(C(=O)OC)CCCC1=O` (stereo partly drawn), the “activity, negative = inhibition” value was 65.9% (inactive). Still for that read-out and setting: next, `CC1CCC(C(=O)O)NC1c1cccc(N2CCOCC2)c1` (stereo not drawn): 71.6% (inactive).

Turning to `CC1CCC2C(=O)N3C(CCC(C)[C@@H]3c3ccc(-c4ccco4)cc3)C(=O)N2C1c1cccc(N2CCCC2=O)c1` (stereo partly drawn), the “activity, negative = inhibition” value was 54.2% (inactive). As for `COC(=O)NC(CC(C)=O)c1ccccc1` (stereo not drawn), the “activity, negative = inhibition” value was -44.6% (inactive). In the case of `O=C(/C=C/c1ccccc1)N1CCCC1CO` (stereo not drawn), the “activity, negative = inhibition” value was 65.3% (inactive). Regarding `OCC1OC(c2ccccc2)C=CC1Oc1ccc(C2CCCC2)cc1` (stereo not drawn), the “activity, negative = inhibition” value is -12.5% (inactive). The same measure, in the same setting: the same measure for `CC1(C)OC(C(O)(c2cc(F)c(F)c(F)c2)c2cc(F)c(F)c(F)c2)C(C(O)(c2cc(F)c(F)c(F)c2)c2cc(F)c(F)c(F)c2)O1` (stereo not drawn): -19.5% (inactive). Still for that read-out and setting: next, `CCCCCCC/C=C/C1=CC2(C)CC1(C)C(CCCCCCC)CC2=O` (stereo not drawn): 68.6% (inactive); `COc1cccc(C2NC(C(=O)O)CCC2C)c1` (stereo not drawn): 22.1% (inactive); `CCOC(=O)CCCCC1=CC2=CC(=O)C(C)(O)C(=O)C2=CO1` (stereo not drawn): 4.86% (inactive). On the same count and under the same terms, the same measure for `C=CCc1cccc(C2NC(C(=O)O)CCC2C)c1` (stereo not drawn): 60.1% (inactive). With `Cc1ccc(OC2C(O)COC2/C=C/C#Cc2ccc(C(C)(C)C)cc2)cc1` (stereo not drawn), the Potency entry is “inactive”.

In the case of `COC(=O)NC(c1ccccc1)[C@]1(C(C)=O)CCCC1=O` (stereo partly drawn), the “activity, negative = inhibition” value is -40.6% (inactive). Turning to `CC(=O)OCC1OC(C#CC2=CCCCC2)C=CC1OC(C)=O` (stereo not drawn), the “activity, negative = inhibition” value was -22% (inactive).

In the case of `CC1CN2C(CCC(C)C2c2ccc(Br)cc2)C(=O)O1` (stereo not drawn), the Potency entry was “inactive and 501 nM (active)”.

In the case of `COC(=O)NC(CC(C)=O)c1ccc(Cl)cc1` (stereo not drawn), the “activity, negative = inhibition” value was -8.18% (inactive).

As to `CCC(=O)CC(NC(=O)OC)c1ccc(F)cc1` (stereo not drawn), the “activity, negative = inhibition” value was 22.6% (inactive). In the case of `CC(=O)OCC1OC(c2ccc(C(C)=O)cc2)C=CC1OC(C)=O` (stereo not drawn), the “activity, negative = inhibition” value is 27.1% (inactive).

Source of the values: PubChem BioAssay (NCATS).
